Hits are enriched below; roughly 10% of the tested compounds scored in any of these assays.
PNC assembly inh: High Content Assay for Compounds that inhibit the Assembly of the Perinucleolar Compartment; PC3M PTB-GFP, PNC prevalence imaging, 16 h; hits give low values; activity change (PNC), negative = inhibition, % at 10 µM; 140,000 compounds, 3.1% hits; AID 2417, 2010;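 active = readout at or below -70, meaning at least 70% loss of cells showing the perinucleolar compartment, a nuclear body marking cancer cells; inconclusive = readout between -30 and a set limit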
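Compounds are pinned in duplicate onto adhered PC3M cells stably expressing GFP-tagged PTB and incubated 16 h at 37 C. Cells are then fixed, nuclei stained with Hoechst, and PNC-positive cells counted.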
KinaseGlo FLuc: Counterscreen for Luciferase (Kinase-Glo TM) Inhibition; Luciferin 4-monooxygenase (Photuris pensylvanica), Q27757; Kinase-Glo luciferase, ATP luminescence, 8 min; Potency, µM (titrated, usually from 38.3 µM), most hits filed as inhibitors; 200,000 compounds, 0.28% hits; AID 1379, 2008; active = well fitted inhibition curve with a large enough effect; inconclusive = small, poorly fitted or top-dose-only effect; also: nearly all actives have a fitted effect of over 60% in size
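Compounds were added to a substrate mix at pH 7.2 (50 mM imidazole, 10 uM ATP, within the enzyme's linear range), followed by Kinase-Glo detection reagent; luminescence was measured after 8 minutes at ambient temperature.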
IMPase inh: qHTS Assay for Identifying the Cell-Membrane Permeable IMPase Inhibitors. Inositol monophosphatase 1 (Rattus norvegicus), P97697. CHO-M1 cells, IP1 accumulation, HTRF TR-FRET ratio. inhibition (IP1 accumulation), % at 46.1 µM. 120,000 tested, under 10 active. AID 901, 2007; active = well fitted curve in the direction sought with a large enough effect in the signal ratio, not every such curve was filed as active; inconclusive = small, poorly fitted or top-dose-only effect, or a change in a side signal; inactive = no such curve, though single readings can be large or run the other way; the % refers to the signal ratio;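 also: cells stimulated with carbachol in lithium chloride buffer; higher means more IMPase inhibition seen as more IP1 and lower FRET ratio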
Target sequence (P97697 whole entry, looked up): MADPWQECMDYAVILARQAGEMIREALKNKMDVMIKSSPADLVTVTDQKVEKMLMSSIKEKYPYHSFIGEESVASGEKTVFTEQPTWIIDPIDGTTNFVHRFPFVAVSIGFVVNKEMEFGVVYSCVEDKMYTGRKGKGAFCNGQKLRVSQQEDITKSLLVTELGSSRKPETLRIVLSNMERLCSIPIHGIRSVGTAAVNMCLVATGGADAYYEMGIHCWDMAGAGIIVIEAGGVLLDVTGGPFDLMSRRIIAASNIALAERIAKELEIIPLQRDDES
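Seeded CHO-M1 cells were dosed with compound at up to 46 uM, stimulated with carbachol for 30 min, then lysed in IP-One detection reagents. Higher IP1 lowers the TR-FRET signal.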
LMNA splice mod: qHTS Assay for Modulators of Lamin A Splicing; HeLa LMNA splicing GFP/RFP minigene ratio, 48 h; Potency, µM (top dose mostly 46.1 µM), actives largely listed as inhibitors; 200,000 compounds, 0.01% hits; AID 1487, 2009; active = well fitted inhibition curve with a large enough effect in the signal ratio, with a control signal flat, not every such curve was filed as active; inconclusive = small, poorly fitted or top-dose-only effect, or effect the other way, or a change in a side signal; the % refers to the signal ratio
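S3 HeLa stable clones carrying a lamin A-EGFP splicing minigene plus DsRed2 were seeded at 600 cells/well in Opti-MEM with 2% FBS, pin-dosed and incubated 48 h at 37°C. Acumen cytometry (488 nm) gave the GFP/RFP total-intensity ratio.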
ALDH1A1 inh: qHTS Assay for Inhibitors of Aldehyde Dehydrogenase 1 (ALDH1A1); 220,000 compounds, 7.3% hits; Potency, µM (top dose mostly 75.3 µM), usual class: inhibitors; AID 1030, 2008; Purified ALDH1A1, NADH fluorescence, propionaldehyde substrate; Aldehyde dehydrogenase 1A1 (Homo sapiens), P00352
Target sequence (P00352 whole entry, looked up): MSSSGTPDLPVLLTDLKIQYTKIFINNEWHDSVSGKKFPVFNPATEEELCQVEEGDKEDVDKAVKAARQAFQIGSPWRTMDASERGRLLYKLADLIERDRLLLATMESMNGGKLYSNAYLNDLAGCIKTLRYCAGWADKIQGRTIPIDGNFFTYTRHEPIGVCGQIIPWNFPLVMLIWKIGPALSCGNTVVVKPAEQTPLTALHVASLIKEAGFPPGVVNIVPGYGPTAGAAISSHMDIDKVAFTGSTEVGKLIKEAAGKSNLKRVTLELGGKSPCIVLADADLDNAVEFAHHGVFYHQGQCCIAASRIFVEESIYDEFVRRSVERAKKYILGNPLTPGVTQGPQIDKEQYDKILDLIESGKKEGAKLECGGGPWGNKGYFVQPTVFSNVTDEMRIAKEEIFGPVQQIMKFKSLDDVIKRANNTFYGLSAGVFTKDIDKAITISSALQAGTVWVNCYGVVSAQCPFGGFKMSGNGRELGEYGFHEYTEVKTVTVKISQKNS
HPGD inh: qHTS Assay for Inhibitors of HPGD (15-Hydroxyprostaglandin Dehydrogenase). 150,000 compounds, 4.3% hits. AID 894, 2007. Potency, µM, usual class: inhibitors. purified HPGD, NADH fluorescence kinetic, PGE2 substrate. 15-hydroxyprostaglandin dehydrogenase [NAD(+)] (Homo sapiens), P15428
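20 nM HPGD preincubated 15 min at room temperature with compound in 50 mM Tris-HCl pH 8, 0.01% Tween 20. Started with 1 mM NAD+ and 30 uM prostaglandin E2; NADH fluorescence (360/450 nm) read 5 times over 30-s intervals, last minus first.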
Numbers stand for hits; [ ] = remark or other dose. Unless noted, calls follow the shape of the dose curve; as a rule, active = well fitted inhibition curve with a large enough effect (not every such curve was filed as active); inconclusive = small, poorly fitted or top-dose-only effect, or another doubt; inactive = no such curve, though single readings can be large or run the other way.

Results for CC1(C)CC(=O)C2=C(C1)N(c1cccc(Cl)c1)C(=O)NC2(C(F)(F)F)C(F)(F)F ?
PNC assembly inh: -80; KinaseGlo FLuc: inactive; LMNA splice mod: inactive; ALDH1A1 inh: inactive; HPGD inh: inactive

How did CSc1ccc(CCNc2ncnc3onc(-c4ccc(Cl)cc4)c23)cc1 do in these assays?
LMNA splice mod: inactive

How did COc1cc(C(=S)N2CCC(C)CC2)ccc1O do in these assays?
PNC assembly inh: inactive; KinaseGlo FLuc: inactive; IMPase inh: inactive; LMNA splice mod: inactive; ALDH1A1 inh: 10µM; HPGD inh: 14.1µM

How did CC(CCc1ccccc1)NC(=O)c1ccc(NC(=O)c2cccc(Br)c2)cc1 (stereo not given) do in these assays?
PNC assembly inh: -113; KinaseGlo FLuc: inactive; LMNA splice mod: inactive; ALDH1A1 inh: inactive; HPGD inh: inactive

What do the screens show for `CC1C/C(=C/c2cccs2)C(=O)/C(=C/c2cccs2)C1` (stereo not given)?
PNC assembly inh: -113.4; KinaseGlo FLuc: inactive; LMNA splice mod: inconclusive; ALDH1A1 inh: inactive; HPGD inh: inactive

Results for CC1(C)CC(=O)C2=C(C1)NC(SCC(=O)Nc1ccccc1)=C(C#N)C2c1ccco1 (stereo not given) ?
PNC assembly inh: inactive; KinaseGlo FLuc: inactive; IMPase inh: inactive; LMNA splice mod: inconclusive; ALDH1A1 inh: 13µM; HPGD inh: inactive

What do the screens show for `O=C(NNC1=C(C(=O)C(F)(F)F)CCC1)c1ccccc1Cl`?
PNC assembly inh: inactive; KinaseGlo FLuc: inactive; IMPase inh: inactive; LMNA splice mod: inconclusive; ALDH1A1 inh: inactive; HPGD inh: 14.1µM

How did CCOc1ccccc1NC(=O)COn1nnc2ccc(Cl)cc21 do in these assays?
PNC assembly inh: inconclusive; KinaseGlo FLuc: inactive; IMPase inh: inactive; LMNA splice mod: inactive; ALDH1A1 inh: 16µM; HPGD inh: inconclusive

What do the screens show for `COc1cc(C)cc(OC)c1/C=C\C(=O)O`?
KinaseGlo FLuc: inactive[7.66 µM]; ALDH1A1 inh: inactive[13.5 µM]; HPGD inh: inactive

Results for Cn1c(C(=O)NCCc2ccccc2)cc2cc(S(=O)(=O)N3CCCCC3)ccc21 ?
LMNA splice mod: inactive

How did CCCc1[nH]n(-c2nc3ccccc3s2)c(=O)c1C=NCCN1CCOCC1 do in these assays?
PNC assembly inh: inconclusive; KinaseGlo FLuc: inactive; IMPase inh: inactive; LMNA splice mod: inactive; ALDH1A1 inh: inconclusive; HPGD inh: inactive

How did N=C(N)CCNC(=O)[C@@H]1CCC(N)=N1 do in these assays?
KinaseGlo FLuc: inactive[7.66 µM]; ALDH1A1 inh: inactive[13.5 µM]; HPGD inh: inactive

What do the screens show for `O=C(O)COc1ccc(=O)n(-c2ccccc2)n1`?
PNC assembly inh: inactive; KinaseGlo FLuc: inactive; IMPase inh: inactive; LMNA splice mod: inactive; ALDH1A1 inh: inactive; HPGD inh: inactive

How did O=C(/C=C/c1cccc(F)c1)c1ccc(N2CCOCC2)cc1 do in these assays?
ALDH1A1 inh: 12.6µM

Results for Clc1ccc(CSc2nnc([C@@H]3CCCN3)o2)cc1Cl ?
PNC assembly inh: inactive; KinaseGlo FLuc: inactive; IMPase inh: inactive; LMNA splice mod: inactive; ALDH1A1 inh: inactive; HPGD inh: inactive

What do the screens show for `COc1ccc(C2C3=C(CCCC3=O)Nc3nc(C(F)(F)F)nn32)c(OC)c1OC` (stereo not given)?
PNC assembly inh: -88; KinaseGlo FLuc: inactive; IMPase inh: inactive; LMNA splice mod: inactive; ALDH1A1 inh: inactive; HPGD inh: inactive

How did CCn1c(CNc2ccc(C(=O)O)cc2)nc2ccccc21 do in these assays?
PNC assembly inh: -109.3; KinaseGlo FLuc: inactive; IMPase inh: inactive; LMNA splice mod: inactive; ALDH1A1 inh: inactive; HPGD inh: inactive

Results for CC1C/C(=C/c2ccccn2)C(=O)/C(=C/c2ccccn2)C1 (stereo not given) ?
KinaseGlo FLuc: inactive; ALDH1A1 inh: inactive

What do the screens show for `O=C(COc1ccc(Cl)cc1)N1CCCCC1`?
PNC assembly inh: inactive; KinaseGlo FLuc: inactive; IMPase inh: inactive; LMNA splice mod: inactive; ALDH1A1 inh: inactive; HPGD inh: 25µM

How did CC1(C)Cc2c(C#N)c(N)sc(=S)c2CO1 do in these assays?
PNC assembly inh: inactive; KinaseGlo FLuc: inactive; IMPase inh: inactive; LMNA splice mod: inactive; ALDH1A1 inh: 11µM; HPGD inh: inactive

How did Cc1ccc(CNC(=O)Cn2c(=O)cc(-c3ccccc3)c3c(C)nn(C)c32)cc1 do in these assays?
LMNA splice mod: inactive

What do the screens show for `CCCC(=O)NC(=S)Nc1ccccc1C(=O)OC`?
PNC assembly inh: -108.4; KinaseGlo FLuc: inactive; IMPase inh: inactive; LMNA splice mod: inactive; ALDH1A1 inh: inconclusive; HPGD inh: inactive

What do the screens show for `CC(C)C(=O)Nc1cccc(NC(=S)NC(=O)c2ccccc2Cl)c1`?
PNC assembly inh: inactive; KinaseGlo FLuc: inactive; IMPase inh: inactive; LMNA splice mod: inactive; ALDH1A1 inh: inconclusive; HPGD inh: inactive

What do the screens show for `CCOc1cc(/C=N/n2cnnc2)ccc1OCC(=O)Nc1ccccc1OC`?
PNC assembly inh: inactive; KinaseGlo FLuc: inactive; IMPase inh: inactive; LMNA splice mod: inactive; ALDH1A1 inh: inconclusive; HPGD inh: inconclusive

Results for CCOCC(=O)Nc1ccc(C)c(Cl)c1 ?
PNC assembly inh: inactive; KinaseGlo FLuc: inactive; IMPase inh: inactive; LMNA splice mod: inactive; ALDH1A1 inh: 25.1µM; HPGD inh: 15.8µM

How did COCCN(CCOC)c1nc(C)nc2c1nc(-c1ccccc1)n2CCN1CCCC1 do in these assays?
KinaseGlo FLuc: inactive; ALDH1A1 inh: inconclusive; HPGD inh: inconclusive

How did COc1ccc(C(=O)/C=C/C(=O)N(Cc2ccccc2)C(C(=O)NC2CCCCC2)c2ccncc2)c(O)c1 (stereo not given) do in these assays?
PNC assembly inh: -86.2; KinaseGlo FLuc: inactive; LMNA splice mod: inconclusive; ALDH1A1 inh: inactive; HPGD inh: inactive

What do the screens show for `COc1ccc(N2CC(NC(=O)c3ccc(OC(C)C)cc3)CC2=O)cc1` (stereo not given)?
LMNA splice mod: inactive

How did O=C(NCC(c1ccco1)S(=O)(=O)c1cccs1)c1c(F)cccc1F (stereo not given) do in these assays?
LMNA splice mod: inactive

How did COc1ccc(/C=C2/SC(=O)N(CCC(=O)Nc3ccc(C)cc3)C2=O)cc1OC do in these assays?
PNC assembly inh: inactive; KinaseGlo FLuc: inactive; IMPase inh: inactive; LMNA splice mod: inactive; ALDH1A1 inh: inactive; HPGD inh: inactive

How did Cc1ccc(N(C(=O)Nc2ccccc2)C2=NCC(C)S2)cc1 (stereo not given) do in these assays?
PNC assembly inh: inactive; KinaseGlo FLuc: inactive; IMPase inh: inactive[1.84 µM]; LMNA splice mod: inactive; ALDH1A1 inh: inactive; HPGD inh: 11µM

Compound activity deposited in PubChem BioAssay by National Center for Advancing Translational Sciences (NCATS).
